The values below come from PubChem BioAssay (EPA / NIEHS).

Experiment [1] can be described thus: ATG_PXRE_CIS: Attagene CIS-FACTORIAL HepG2 Assay for human Pregnane X Receptor Element (PXRE) (AID 2282957). As to conditions: HepG2 Attagene CIS-FACTORIAL PXRE reporter, mRNA; actives raise or lower the signal. The procedure, abridged:
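Multiplexed cis-reporter assay in transiently transfected human HepG2 cells; 24 h chemical exposure. Reporter transcripts quantified by RT-PCR with fluorescent labeling and capillary electrophoresis.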

A short description of experiment [2]: ATG_RORE_CIS: Attagene CIS-FACTORIAL HepG2 Assay for human RAR-related Orphan Receptor Element (RORE) (AID 2282959). Particulars: HepG2 Attagene cis-factorial RORE reporter, mRNA; actives raise or lower the signal. The procedure, abridged:
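Fluorescence intensity of reporter-specific cDNA fragments, separated by capillary electrophoresis, gives the signal. Source: HepG2 liver cells transiently transfected with cis-element reporters and exposed 24 h; DMSO-normalized bidirectional fit.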

A short description of experiment [3]: ATG_Sox_CIS: Attagene CIS-FACTORIAL HepG2 Assay for human SRY-box transcription factor (SOX) (AID 2282960). As to conditions: HepG2 Attagene cis-factorial SOX reporter, mRNA; actives raise or lower the signal. Summed up:
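After 24 h of chemical treatment, transfected HepG2 reporter cells are lysed for total RNA. Transcript levels come from RT-PCR with labelled primer extension and capillary electrophoresis, analysed bidirectionally versus DMSO.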

Experiment [4] has as its target Transcription factor Sp1 (Homo sapiens) (UniProt P08047). The experiment is described as follows: ATG_Sp1_CIS: Attagene CIS-FACTORIAL HepG2 Assay for human Specificity Protein 1 (Sp1) (AID 2282961). As to conditions: HepG2 Sp1 cis-reporter transcription, actives raise or lower the signal. The procedure, abridged:
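Sp1-driven reporter mRNA, read as capillary electrophoresis fluorescence after RT-PCR, in transiently transfected HepG2 cells dosed for 24 h; signal change in either direction relative to DMSO.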

Experiment [5] in a line: ATG_SREBP_CIS: Attagene CIS-FACTORIAL HepG2 Assay for human Sterol Regulatory Element Binding (SREBP) (AID 2282962). Particulars: HepG2 Attagene cis-factorial SREBP reporter, mRNA; actives raise or lower the signal. The procedure, abridged:
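HepG2 cells transiently transfected with multiplexed cis-promoter reporter units sensing endogenous transcription factors; reporter mRNA measured 24 h after dosing by RT-PCR, 6-FAM labeling, HpaI digestion and capillary electrophoresis. Bidirectional fit versus DMSO.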

Experiment [6] has as its target Signal transducer and activator of transcription 3 (Homo sapiens) (UniProt P40763). In words: ATG_STAT3_CIS: Attagene CIS-FACTORIAL HepG2 Assay for human Signal Transducer and Activator of Transcription 3 (STAT3) (AID 2282963). As to conditions: HepG2, Attagene cis-factorial STAT3 reporter transcription; actives raise or lower the signal. Summed up:
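Values derive from bidirectional fits relative to DMSO of reporter mRNA levels, measured by RT-PCR with capillary electrophoresis, in HepG2 cells carrying transiently transfected cis-regulated reporter units and exposed 24 h.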

Experiment [7] in a line: ATG_TCF_b_cat_CIS: Attagene CIS-FACTORIAL HepG2 Assay for human T-Cell-Factor with beta-catenin (TCF/b-cat) (AID 2282965). Particulars: HepG2 TCF/beta-catenin cis-reporter transcription, actives raise or lower the signal. The procedure, abridged:
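Cells of the HepG2 line carry transiently transfected reporter units whose promoters respond to endogenous factors. Twenty-four hours post-dosing, reporter mRNA induction is measured by fluorescent RT-PCR and capillary electrophoresis, with DMSO as baseline.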

Experiment [8] can be described thus: ATG_PPRE_CIS: Attagene CIS-FACTORIAL HepG2 Assay for human Peroxisome Proliferator-activated Response Element (PPRE) (AID 2282958). Particulars: HepG2 PPRE cis-element reporter, Attagene transcription factor profiling; actives raise or lower the signal. The procedure, abridged:
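Multiplexed reporter transcription units under cis-regulatory promoters were transfected into HepG2 cells to capture endogenous factor activity. A 24 h incubation preceded RNA isolation and fluorescent RT-PCR fragment analysis.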

Experiment [9] in a line: ATG_TA_CIS: Attagene CIS-FACTORIAL HepG2 Assay for human TA Basal Promoter (AID 2282964). As to conditions: HepG2 Attagene CIS-factorial TA basal promoter reporter; actives raise or lower the signal. The procedure, abridged: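 HepG2 cells transiently transfected with multiple reporter units under cis promoter elements, reporting endogenous transcription factor activity; this endpoint tracks the TA basal promoter as background control. Reporter mRNA after 24 h dosing measured by RT-PCR/capillary electrophoresis; bidirectional fits versus DMSO.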

The source made the active and inactive calls. Rule for the calls: active = hit-call score of the fitted dose curve at least 0.9, where 1 is the maximum; inactive = score below 0.9.

Sequence of Transcription factor Sp1 (Homo sapiens) (P08047 whole entry, looked up): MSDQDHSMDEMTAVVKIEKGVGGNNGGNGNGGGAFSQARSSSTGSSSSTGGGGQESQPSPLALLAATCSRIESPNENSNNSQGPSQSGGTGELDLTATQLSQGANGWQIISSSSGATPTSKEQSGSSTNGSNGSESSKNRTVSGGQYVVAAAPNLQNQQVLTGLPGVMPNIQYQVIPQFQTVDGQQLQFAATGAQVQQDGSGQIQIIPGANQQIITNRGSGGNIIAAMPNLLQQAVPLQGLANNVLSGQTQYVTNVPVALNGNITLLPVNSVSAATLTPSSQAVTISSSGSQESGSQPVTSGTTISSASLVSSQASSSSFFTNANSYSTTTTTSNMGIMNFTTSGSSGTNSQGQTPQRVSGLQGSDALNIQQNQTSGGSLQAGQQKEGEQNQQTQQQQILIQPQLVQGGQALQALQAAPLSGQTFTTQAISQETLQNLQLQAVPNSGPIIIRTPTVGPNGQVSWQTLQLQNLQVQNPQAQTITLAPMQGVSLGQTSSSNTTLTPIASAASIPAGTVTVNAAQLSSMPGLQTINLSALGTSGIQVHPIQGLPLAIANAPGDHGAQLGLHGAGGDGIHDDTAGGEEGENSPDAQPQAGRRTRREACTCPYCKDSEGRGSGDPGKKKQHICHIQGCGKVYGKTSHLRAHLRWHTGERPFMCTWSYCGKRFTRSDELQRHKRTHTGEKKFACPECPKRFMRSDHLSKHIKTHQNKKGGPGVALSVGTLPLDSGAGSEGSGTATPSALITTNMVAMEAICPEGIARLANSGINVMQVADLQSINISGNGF
Sequence of Signal transducer and activator of transcription 3 (Homo sapiens) (P40763 whole entry, looked up): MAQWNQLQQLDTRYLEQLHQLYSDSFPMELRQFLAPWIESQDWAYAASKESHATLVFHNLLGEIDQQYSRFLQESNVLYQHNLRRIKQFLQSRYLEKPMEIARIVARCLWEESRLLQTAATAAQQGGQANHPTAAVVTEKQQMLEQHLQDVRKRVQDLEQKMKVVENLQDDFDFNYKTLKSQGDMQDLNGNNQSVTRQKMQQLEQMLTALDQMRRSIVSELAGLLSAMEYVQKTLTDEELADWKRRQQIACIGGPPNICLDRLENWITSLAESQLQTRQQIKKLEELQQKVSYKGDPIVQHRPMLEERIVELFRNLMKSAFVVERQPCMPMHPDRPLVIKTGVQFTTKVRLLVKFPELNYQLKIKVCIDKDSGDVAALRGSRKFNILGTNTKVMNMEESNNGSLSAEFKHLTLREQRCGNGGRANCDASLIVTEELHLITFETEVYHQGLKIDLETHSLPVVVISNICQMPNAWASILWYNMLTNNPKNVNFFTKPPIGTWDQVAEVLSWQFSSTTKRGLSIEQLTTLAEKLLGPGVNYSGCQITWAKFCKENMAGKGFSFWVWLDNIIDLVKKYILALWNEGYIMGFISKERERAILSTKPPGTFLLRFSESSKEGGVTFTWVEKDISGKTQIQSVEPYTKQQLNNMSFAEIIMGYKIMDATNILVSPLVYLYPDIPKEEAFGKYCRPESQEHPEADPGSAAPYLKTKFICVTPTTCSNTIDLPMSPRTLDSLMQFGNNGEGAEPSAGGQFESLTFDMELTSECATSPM

Consider `COc1cc2c(c(OC)c1OC)-c1ccc(OC)c(=O)cc1[C@@H](NC(C)=O)CC2`, for which the call in experiment [1], in experiment [2], in experiment [3], in experiment [4], in [5] and in experiment [6] was inactive. Also, in experiment [7], the AC50 is 0.348 µM (active).

As for `CCCOc1ccc(S(=O)(=O)N2CCN(CC)CC2)cc1-c1nc2c(CC)n(Cc3ccccn3)nc2c(=O)[nH]1`, the values for the AC50 in experiment [1], in experiment [5] and in experiment [7] were 1.18 µM (active), 27.5 µM (active) and 89.8 µM (active), respectively. The result in [8], in [3], in experiment [4] and in experiment [6] was inactive.

For the molecule `CCCCCCOC(=O)CC(CC(=O)OCCCCCC)(OC(=O)CCC)C(=O)OCCCCCC`, the AC50 in experiment [1] was 0.922 µM (active). Also, the molecule was called inactive in experiment [8], in [3], in experiment [4], in experiment [5], in [6] and in [9]. In addition, the outcome in experiment [7] was inactive.

Regarding `c1ccc(C(O[C@@H]2CCCN(CCc3ccc4c(c3)OCO4)C2)c2ccccc2)cc1`, the values for the concentration at half-maximal activity (AC50) in [1], in experiment [5] and in [9] were 0.514 µM (active), 10.7 µM (active) and 55.3 µM (active), respectively. For the same molecule, the molecule was called inactive in [8], in [3], in [4], in experiment [6] and in [7].

For the molecule `Cc1nccn1-c1ccc(Sc2cccc(C3(C(N)=O)CCOCC3)c2)cc1`, the outcome in [1], in [3] and in experiment [6] was inactive. In addition, the AC50 in experiment [2] is 5.29 µM (active); in [4] it was 2.31 µM (active); in [5], 2.08 µM (active); in [7], 6.41 µM (active).

Take `OCc1ccccc1`: the result in [1], in experiment [2], in experiment [3], in [4], in [5] and in [6] was inactive. Also, the result in [9] and in experiment [7] was inactive.

With `CCn1nc(C)c2c1C(=O)NCC(c1ccc(O)cc1)=N2`, the molecule was called inactive in experiment [1], in [8], in experiment [3], in experiment [4], in [6] and in experiment [9]. Moreover, the outcome in experiment [7] was inactive. Further, the concentration at half-maximal activity (AC50) in [5] was 2.82 µM (active).

As to `NC(N)=O`, the molecule was called inactive in experiment [1], in [8], in [2], in experiment [3], in experiment [4] and in experiment [5]. The molecule was classed as inactive in experiment [6] and in experiment [7].

Turning to `OCC(CO)(CO)CO`, the result in experiment [1], in experiment [8], in experiment [3], in experiment [4], in experiment [5] and in experiment [6] was inactive. The molecule was classed as inactive in experiment [9] and in experiment [7].

For `OCCOCCOCCO`, the outcome in experiment [1], in [3], in [4], in experiment [5], in experiment [6] and in experiment [7] was inactive.

For the molecule `CC(=O)c1ccccc1`, the molecule was classed as inactive in experiment [1], in experiment [8], in experiment [3], in experiment [4], in experiment [5] and in [6]. Also, in [7], the molecule was classed as inactive.

Take `O=C(O)c1cccc(C[C@@H]2COc3ccc(OCc4nc5cc(F)ccc5s4)cc3[C@@H]2O)c1`: the molecule was called inactive in experiment [1], in experiment [3], in experiment [4], in experiment [5] and in [6]. In addition, in experiment [7], the AC50 was 37.8 µM (active).

Regarding `OC[C@H]1O[C@@](CO)(O[C@H]2O[C@H](CO)[C@@H](O)[C@H](O)[C@H]2O)[C@@H](O)[C@@H]1O`, the call in [1], in experiment [8], in experiment [3], in experiment [4], in [5] and in experiment [6] was inactive. Besides, the molecule was called inactive in experiment [9] and in experiment [7].

Turning to `O=C(NO)C1(NS(=O)(=O)c2ccc(Oc3ccc(F)cc3)cc2)CCOCC1`, the result in experiment [1], in experiment [8], in experiment [2], in experiment [3], in experiment [4] and in experiment [6] was inactive. Also, the outcome in [7] was inactive. Besides, the concentration at half-maximal activity (AC50) in experiment [5] was 31.2 µM (active).

For `OC(Cn1cncn1)(Cn1cncn1)c1ccc(F)cc1F`, the outcome in [1], in experiment [8], in experiment [3], in experiment [4], in experiment [5] and in [6] was inactive. Further, the call in experiment [9] and in experiment [7] was inactive.

Consider `O=S(=O)(O)CCC(F)(F)C(F)(F)C(F)(F)C(F)(F)C(F)(F)C(F)(F)F`, for which the outcome in [1], in experiment [8], in experiment [3], in experiment [4], in experiment [5] and in experiment [6] was inactive. Also, the result in [9] and in experiment [7] was inactive.

Take `COCc1nnc(-c2ccc[n+]([O-])c2)n1-c1c(Cl)c(Cl)cc2[nH]c(=O)c(=O)[nH]c12`: the outcome in [1], in [2], in experiment [3], in [4], in experiment [5] and in experiment [6] was inactive. Besides, in experiment [7], the molecule was classed as inactive.

For the molecule `CC(C)c1nnc2ccc(-c3ocnc3-c3cc(F)ccc3F)cn12`, the AC50 was 26.5 µM (active) in [1] and 125 µM (active) in [4]. The result in experiment [8], in [3], in [5], in [6], in experiment [9] and in experiment [7] was inactive.

`O=S(=O)(O)c1ccc(N=Nc2c(O)ccc3cc(S(=O)(=O)O)ccc23)cc1`: the molecule was called inactive in experiment [1], in experiment [2], in [3], in experiment [4], in [5] and in experiment [6]. The molecule was classed as inactive in experiment [9] and in experiment [7].

Take `CC(C)C(=O)Nc1ccc([N+](=O)[O-])c(C(F)(F)F)c1`: in experiment [1], the AC50 is 2.87 µM (active). In addition, the outcome in experiment [2], in [3], in experiment [4], in [5], in experiment [6] and in experiment [7] was inactive.

`FC(F)(F)C(F)(F)C(F)(F)C(F)(F)C(F)(F)C(F)(F)I`: the call in experiment [1], in [8], in experiment [3], in experiment [4], in experiment [5] and in experiment [6] was inactive. For the same molecule, the result in [9] and in experiment [7] was inactive.

Regarding `C[C@@H](Oc1ccc(CNC(=O)c2cccnc2Oc2ccc3c(c2)OCO3)c(F)c1)C(=O)O`, the call in [1], in experiment [8], in experiment [2], in experiment [3], in experiment [4] and in experiment [5] was inactive. Moreover, the molecule was called inactive in [6] and in experiment [7].

With `OCc1c[nH]c2ccccc12`, the AC50 was 2.76 µM (active) [middle of 5 runs] in experiment [1] and 2.51 µM (active) [middle of 5 runs] in [2]. In addition, the outcome in [3], in experiment [4], in [5], in experiment [6], in [9] and in experiment [7] was inactive.
